PubChem BioAssay (NCI)
About 83,000 compounds went through this panel and 20% of them were active in at least one assay; those are over-represented in the sample as a whole.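 Treatment: one concentration, 48 hours, 96-well format. Scoring: percent growth, with anything below 10 considered active.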 Values without a mark were called inactive. The source made the active and inactive calls.

The molecules below were run on SK-MEL-28 melanoma (assay: NCI-60 one-dose screen, 48 h (100 = growth as untreated, 0 = no growth, -100 = all killed)). Settings: 10 µM unless noted.

| SMILES | growth |
| --- | --- |
| CC(=O)N/C(=C1/OC(C(O)C(O)C(O)CO)CN1C)[P+](c1ccccc1)(c1ccccc1)c1ccccc1 (centres undefined) | 106% |
| COc1ccc(/C=C/C(=O)c2ccc(Nc3nc(Nc4ccc(F)cc4)nc(Nc4ccc(Cl)cc4)n3)cc2)cc1 | 110% |
| COc1ccc(C2=NN(C(=O)c3cc(OC)c(OC)c(OC)c3)C(c3ccc(N(C)C)cc3)C2)cc1 (centres undefined) | 56.3% |
| O=C1NC(=C(Cl)Cl)/C(=N/S(=O)(=O)NCCc2c[nH]c3ccccc23)N1 | 84% |
| COc1ccc(C/C(C)=C(\c2ccc(O)cc2)c2ccc(OCCN3CCCC3)cc2)cc1 | 97% |
| CCOC(=O)NN1CC(O)=C(c2nc(-c3ccc(Br)cc3)cs2)C1=N | 113% |
| COC(=O)/C(CCC=C(C)C)=C1\[C@@H](OC(C)=O)C[C@@]2(C)[C@H]1CC(=O)[C@H]1[C@@]3(C)CCC(N4CCCC4)[C@@H](C)[C@@H]3CC[C@@]12C (some centres undefined) | 93.6% |
| Nc1c(C(=O)Nc2ccccn2)sc2nc3c(cc12)C(O)CCC3 (centres undefined) | 46.6% |
| COc1ccc2nc3cc(Cl)ccc3c(NCCN)c2c1 | -65.8% (active) |
| Cc1cc2nc3c4ccccc4n(CCN(C)C)c3nc2cc1C | 20.1% |
| Cc1ccc(C)n1/C=C/n1c(C)ccc1C | 125% |
| Cc1c2ccccc2nc2c1ccc1cccnc12 | 113% |
| CN1CCN(Cc2ccc(NC(=O)c3cncc(C#Cc4cncc5ncccc45)c3)cc2C(F)(F)F)CC1 | 12.4% |
| CCNC(=O)Oc1ccc(/C(=C(/C)Cc2ccc(OC)cc2)c2ccc(OCCN3CCCCCC3)cc2)cc1 | 75.3% |
| NC(CSC(c1ccccc1)(c1ccccc1)c1ccc2c(c1)OCO2)C(=O)O (centres undefined) | 47.4% |
| Cn1ccnc1C(=O)/C=C/c1ccc(C(=O)Nc2ccc(F)cc2)cc1 | 60.9% |
| C=CCn1c(SCC(=O)Nc2ccc(C(=O)/C=C/c3ccc(OC)cc3)cc2)nnc1-c1ccccc1 | 89.4% |
| COc1ccccc1NC(=O)c1ccc(/C=C/C(=O)c2nccn2C)cc1 | -45.9% (active) |
| CCC/C(=N\NC(N)=O)C(OC)OC | 96.4% |
| O=C1c2cccnc2C(=O)c2c1c(C(=O)OCCCN1CCCCC1)c1ccccn21 | -20.3% (active) |

| SMILES | growth |
| --- | --- |
| O=C1CC2C=CCN2C=C1NC(=O)C1CCCCC1 (centres undefined) | 107% |
| O=C(Nc1ccccc1)c1sc(-c2ccccc2)cc1O | 84.4% |
| O=C1/C(=C/c2cccc([N+](=O)[O-])c2)COc2ccc(O)cc21 | 82.7% |
| COc1cc2c3c(c1O)-c1ccccc1[C@@H]1OC(=O)N(CC2)[C@H]31 | 118% |
| COC(c1ccc2ccccc2c1)C(C)C(F)F (centres undefined) | 96.3% |
| Nc1ncnc2c1c(-c1ccc(Oc3ccccc3)cc1)nn2CC1SSCC1O (centres undefined) | 2.15% (active) |
| C/C(=C(\c1ccc(OCCN2CCCCCC2)cc1)c1ccc(OC(=O)Cc2ccccc2)cc1)c1ccc(Cl)cc1 | -27.3% (active) |
| Cc1cc2oc(=O)cc(CP(=O)(O)O)c2cc1O | 98.4% |
| CCOC(=O)n1cc(-c2nonc2-c2cn(C)c3ccccc23)c2ccccc21 | 57.4% |
| Cc1cc(C)cc(Nc2ccc([N+](=O)[O-])c(NCCN3CCOCC3)n2)c1 | 60.9% |
| COc1ccccc1-n1c(-c2cc(O)ccc2C)cn2c3c(=O)[nH]c(=O)n(C)c3nc12 | 96.9% |
| O=c1oc2c(cnc3ccccc32)cc1-c1cccs1 | 115% |
| CCCCCCCCCCCCCCCCCCOc1ccccc1CC(=O)OCC[N+]1(C)CCOCC1 | 85.7% |
| COc1cc(C#Cc2ccc(=O)oc2C#Cc2ccccc2)cc(OC)c1OC | 23.1% |
| CCC(C)Nc1ccc(NC(C)CC)cc1 (centres undefined) | 104% |
| C#CCn1cnc2c(Nc3cccc(NC(=O)CCl)c3)ncnc21 | 39.5% |
| CC[C@H](CC[C@@H](C)[C@H]1CC[C@H]2[C@@H]3CC[C@@H]4CC(=O)/C(=C\c5ccncc5)C[C@]4(C)[C@H]3CC[C@]12C)C(C)C | 107% |
| COc1ccc2nc3ccccc3c(NCc3ccc(F)cc3)c2c1 | 35.3% |
| COc1ccc(Cl)cc1Nc1nc(C(F)(F)F)ccc1C(=O)N/N=C/c1ccccc1Cl | 32.5% |
